The values below come from PubChem BioAssay (EPA / NIEHS).

“And” between values parts separate entries of the source, which are not always exact repeats. Equal values may be shown once. The source made the active and inactive calls. Rule for the calls: active = hit-call score of the fitted dose curve at least 0.9, where 1 is the maximum; inactive = score below 0.9.

The assay is described as follows: CCTE_Shafer_MEA_dev_network_spike_peak: CCTE's Neural Network Formation Assay for Mean Number of Electrodes in Network Spike, Shafer Lab (AID 2284049). The protocol: CCTE_Shafer_MEA_dev assay is conducted using Axion Biosystems 48 well microelectrode array (MEA) plates and Maestro recording system. Each well of the MEA plate contains a grid of 16 microelectrodes embedded in the culture surface. Electrically active cells, such as neurons, can be cultured over the electrodes, and electrical activity in these cells can be recorded extracellularly. The spontaneous firing of neurons is captured from each electrode on a microsecond timescale providing both temporally and spatially precise data. […] The CCTE_Shafer_MEA_dev assay uses primary cultures of rat cortical neurons. Recordings are made on days post-plating 5, 7, 9 and 12. As these cultures mature over time, neural networks develop functional activity and form cohesive networks in which electrical activity can be highly coordinated. CCTE_Shafer_MEA_dev_network_spike_peak is 1 of 19 assay components of the CCTE_Shafer_MEA_dev assay. It measures the average number of electrodes participating at the peak of a network spike (the peak of a temporally-clustered group of action potential firing across multiple electrodes) during a recording in a microelectrode array (MEA) using Axion Biosystems Maestro 768 channel amplifier with the AxIS adaptive spike detector. To collapse across multiple recordings made on days post-plating 5, 7, 9 and 12, the trapezoidal area-under-the-curve of the component is calculated.Data from the assay component CCTE_Shafer_MEA_dev_network_spike_peak was analyzed into 1 assay endpoint. This assay endpoint, CCTE_Shafer_MEA_dev_network_spike_peak, was analyzed in the negative analysis fitting direction relative to DMSO as the negative control and baseline of activity. Using a type of functional reporter, gain or loss-of-signal activity can be used to understand electrical activity.
On the day prior to culture, each well was coated thoroughly with 150 uL of 0.05% polyethyleneimine (PEI, Sigma Cat P3143) in 50 mM HEPES (Sigma Cat H7523) at a pH of 8. The plate was incubated at 37C for one hour. PEI was rinsed out with 500 uL of sterile water three times. Plates were stored at 4C until the day of culture. This culture was plated at a seeding density of 1.5 x 10^5 cells/well on a 48-well MEA plate, prepared as described above. Cells were administered via a 25 uL media/laminin ([…]; Sigma Cat L2020-1MG) drop directly onto the microelectrode array, as adding the cells with the laminin results in better attachment than pre-coating with laminin. After 2 hours, an additional 475 uL of cortical media was added and the cells returned to the incubator. Exposure starts at day 0 of plating and is continued over twelve days of network development until the experiment is terminated. Cells are fed with fresh medium on DIV 5 and 9, following the recordings on those days. The entire volume of media in the well is exchanged and any vehicle or compound treatment is renewed. Complete details are found in OP-NHEERL/ISTD/SBB/TJS/2015-03-r0 (available on request, email shafer.tim@epa.gov). Measurement of the electrical activity is non-invasive, and recordings can be made from the same plate over multiple different days of the culture. In cortical neurons, this allows for the measurement of extracellular action potentials over the period during which networks form in the MEA plate.
On to `CN1CCC[C@H]1c1cccnc1`, for which the result was inactive. Regarding `OCCC(F)(F)C(F)(F)C(F)(F)C(F)(F)C(F)(F)C(F)(F)C(F)(F)C(F)(F)F`, the AC50 (commonly the concentration giving half of the maximal activity seen) is 24.2 µM (active). `c1ccc2c(c1)Cc1ccccc1-2`: the compound was classed as inactive. Turning to `OCCC(F)(F)C(F)(F)C(F)(F)C(F)(F)C(F)(F)C(F)(F)F`, the compound was called inactive. Still for that read-out and setting: in the case of `CC(O)CO` (stereo not given) it was “inactive”; in that of `c1ccc2c(c1)ccc1ccccc12`, “inactive”.

For the compound `CC1=C(/C=C/C(C)=C/C=C/C(C)=C/C(=O)O)C(C)(C)CCC1`, the AC50 was 24.1 µM (active).

On to `CC#C[C@]1(O)CC[C@H]2[C@@H]3CCC4=CC(=O)CCC4=C3[C@@H](c3ccc(N(C)C)cc3)C[C@@]21C`, for which the AC50 is 2.53 µM (active) and 22.2 µM (active). With `C=C(C)C(=O)OCCC(F)(F)C(F)(F)C(F)(F)C(F)(F)C(F)(F)C(F)(F)F`, the compound was called inactive.

On to `c1ccc2cc3c(ccc4ccccc43)cc2c1`, for which the AC50 is 10 µM (active).
